Screens from PubChem BioAssay.
The list is not random: actives were taken first. Their share in the collection is about 11%.
HP1b binding inh: HTS for Inhibitors of HP1-beta Chromodomain Interactions with Methylated Histone Tails. Potency, µM (top dose mostly 114 µM), inactives show at the highest dose activity change, negative = inhibition, hits mostly inhibitors. AlphaScreen HP1-beta / biotin-H3K9me3 peptide binding. AID 540317, 2011. actives 0.56% (n = 390,000); further: nearly all actives have a fitted effect of over 70% in size
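Compound inhibition of the preformed complex between 50 nM HP1-beta and 50 nM biotinylated H3K9me3 peptide was read by AlphaScreen. Buffer was PBS pH 7.4 with 0.01% Tween-20. Incubations ran 30 min at room temperature, with 10 ug/mL donor/acceptor beads.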
L3MBTL1 inh: qHTS Assay for the Inhibitors of L3MBTL1; AlphaScreen L3MBTL1–H3K9me1 peptide binding; Potency, µM (highest dose often 57.1 µM), inactives show at the highest dose activity, negative = inhibition, usual class: inhibitors; actives 0.66% (n = 230,000); AID 485360, 2010; further: on the % scale 0 is the no-effect control and ±100 the full control effect; nearly all actives have a fitted effect of over 60% in size
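AlphaScreen assay: L3MBTL1 (50 nM final) was preincubated 30 min at room temperature with biotinylated H3(1-15)K9me1 peptide (75 nM final), then 30 min with library compounds; streptavidin donor and nickel chelate acceptor beads (10 ug/mL final) added, 30 min dark.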
JMJD2A Tudor: qHTS Assay for Inhibitors of JMJD2A-Tudor Domain. Lysine-specific demethylase 4A (Homo sapiens), O75164. AlphaScreen JMJD2A-Tudor / H3K4me3 peptide binding. Potency, µM (series often up to 114 µM), inactives show at the top dose activity change, negative = inhibition, most hits filed as inhibitors. actives 4.4% (n = 390,000). AID 504339, 2011; further: on the % scale 0 is the no-effect control and ±100 the full control effect; nearly all actives have a fitted effect of over 50% in size
Target sequence (O75164 whole entry, looked up, the tested form may be a part): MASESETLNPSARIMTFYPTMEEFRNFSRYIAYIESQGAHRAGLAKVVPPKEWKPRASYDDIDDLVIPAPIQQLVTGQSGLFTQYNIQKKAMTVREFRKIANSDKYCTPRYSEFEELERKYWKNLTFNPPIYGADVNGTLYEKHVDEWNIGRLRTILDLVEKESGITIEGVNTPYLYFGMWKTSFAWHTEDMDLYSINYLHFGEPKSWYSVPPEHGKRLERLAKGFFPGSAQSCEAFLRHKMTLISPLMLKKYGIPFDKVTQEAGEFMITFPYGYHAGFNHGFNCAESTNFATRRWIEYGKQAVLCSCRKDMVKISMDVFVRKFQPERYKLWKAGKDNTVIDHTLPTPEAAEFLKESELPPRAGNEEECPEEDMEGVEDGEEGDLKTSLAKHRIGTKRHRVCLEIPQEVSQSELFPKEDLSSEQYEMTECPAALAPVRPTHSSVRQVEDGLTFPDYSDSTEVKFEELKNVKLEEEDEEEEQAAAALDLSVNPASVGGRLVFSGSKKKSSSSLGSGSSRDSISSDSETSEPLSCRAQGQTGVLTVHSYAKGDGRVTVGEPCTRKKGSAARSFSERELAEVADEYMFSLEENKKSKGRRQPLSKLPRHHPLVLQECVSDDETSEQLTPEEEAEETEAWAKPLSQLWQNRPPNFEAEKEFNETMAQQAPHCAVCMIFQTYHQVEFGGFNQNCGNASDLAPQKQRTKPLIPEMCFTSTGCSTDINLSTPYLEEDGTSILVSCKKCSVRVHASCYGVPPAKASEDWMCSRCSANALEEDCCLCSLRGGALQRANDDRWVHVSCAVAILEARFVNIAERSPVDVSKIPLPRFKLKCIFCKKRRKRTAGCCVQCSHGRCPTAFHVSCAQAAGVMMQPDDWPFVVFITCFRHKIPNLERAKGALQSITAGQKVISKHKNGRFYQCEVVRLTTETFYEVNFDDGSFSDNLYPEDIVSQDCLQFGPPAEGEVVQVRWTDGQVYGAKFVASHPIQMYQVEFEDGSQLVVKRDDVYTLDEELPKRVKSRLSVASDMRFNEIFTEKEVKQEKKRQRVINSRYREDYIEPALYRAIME
BAZ2B block: qHTS Assay for Inhibitors of BAZ2B. Bromodomain adjacent to zinc finger domain protein 2B (Homo sapiens), Q9UIF8. AlphaScreen BAZ2B-H3K14Ac peptide displacement. Potency, µM (doses to about 114 µM), inactives show top-dose activity change, negative = inhibition, most hits filed as inhibitors. actives 4.4% (n = 360,000); further: on the % scale 0 is the no-effect control and ±100 the full control effect; nearly all actives have a fitted effect of over 60% in size
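Inhibition is scored as reduced AlphaScreen emission. The BAZ2B/b-H3(5-23)K14Ac complex (50 nM each) in PBS pH 7.4, 0.01% Tween-20 meets compound (up to 110 uM) for 30 min at RT before bead addition.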
G9a block: qHTS Assay for Inhibitors of Histone Lysine Methyltransferase G9a. Histone-lysine N-methyltransferase EHMT2 (Homo sapiens), Q96KQ7. G9a H3K9 monomethylation, AlphaScreen, 2 h. Potency, µM (doses to about 102 µM), inactives show at the top dose activity, negative = inhibition, most hits filed as inhibitors. actives 8.8% (n = 350,000). AID 504332, 2011; further: on the % scale 0 is the no-effect control and ±100 the full control effect; nearly all actives have a fitted effect of over 75% in size
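G9a (20 nM) was preincubated 15 min with compound, then reacted 2 h at room temperature with 500 nM biotin-H3K9 peptide and 20 µM SAM. Monomethyl-H3K9 detected by AlphaScreen using anti-H3K9me1 antibody.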
Numbers without * were called inactive; ? = inconclusive; · = no result given; [ ] = another dose, or the depositor's remark. The call rests on the fitted dose curve; in most records, active means well fitted inhibition curve with a large enough effect; inconclusive means small, poorly fitted or top-dose-only effect; inactive means no such curve, though single readings can be large or run the other way. Potency means the concentration at half of the fitted maximal effect.

SMILES	HP1b binding inh	L3MBTL1 inh	JMJD2A Tudor	BAZ2B block	G9a block
COC(=O)CC1C(=O)NCCN1C(=O)CSc1nnc(Nc2ccc(OC)cc2)s1 (configuration not stated)	39.6%	·	-2.9%	-1.6%	-32.8%[0.0925 µM]
CC(C)C[C@H](N)c1cn([C@@H](Cc2cc3ccccc3[nH]2)C(=O)N2CCNCC2)nn1	12.5%	-4.2%	?	-22.3%	?
S=c1[nH]nc(CSCCOc2ccc(Cl)cc2Cl)o1	6.9%	-7.8%	-15.5%	-37.0%	20µM*
Cn1ccnc1C(O)c1cc(C(C)(C)C)c(O)c(C(C)(C)C)c1 (configuration not stated)	22.3%	-8.2%	?	?	50.1µM*
COc1cccc(CN2C(=O)C3(SCC(=O)N3c3cc(C)cc(C)c3)c3ccccc32)c1 (configuration not stated)	9.3%	·	-19.0%	?	-40.9%[59 µM]
CO/N=C\CC(=O)Nc1ccc(Cl)cc1Cl	3.2%	8.5%	14.1µM*	6.7%	10.1%[59 µM]
COc1ccc(Nc2c3c(nc4ccc(NC(=O)/C=C/c5cc(OC)c(OC)c(OC)c5)cc24)CCCC3)cc1OC	-20.2%	·	?	10µM*	15.8µM*
CCOc1ccccc1N1CCN(C(=O)c2ccc3[nH]c4c(c3c2)CCCC4)CC1	?	-27.6%	44.7µM*	39.8µM*	39.8µM*
COc1ccc(OCc2cc(C(=O)N3CCC(OC)CC3)no2)c2ccccc12	-9.8%	·	?	?	?
O=C(CSc1nnc(NC(=O)C2CCC2)s1)Nc1ccc(N2CCOCC2)cc1	-17.2%	-5.2%	-9.9%[57.1 µM]	-8.0%	50.1µM*
CC(C)COc1ccc(C(=O)N(CC(=O)Nc2ccccc2C(F)(F)F)Cc2ccco2)cc1	-6.5%	-0.3%	-25.2%	-9.7%	-10.4%[2.33 µM]
CCOC(=O)N1CCc2c(sc(NCc3ccc(OC)c(OC)c3OC)c2C(=O)Nc2ccc(OC)cc2OC)C1	?	·	?	?	7.08µM*
CCOc1ccc(/C=N/NC(=O)c2cc(-c3ccco3)nc3ccccc23)cc1	33.1%	4.1%	-10.4%	8.2%	14.4%[59 µM]
CCCCN1C(=O)c2ccccc2NC1c1ccc(OC)c(COc2ccc(NC(C)=O)cc2)c1 (configuration not stated)	·	·	-34.0%	·	·
COc1cc(C2C(C(=O)c3ccc(C)o3)=C(O)C(=O)N2c2cc(C)on2)cc(OC)c1OC (configuration not stated)	30.4%	9.1%	-1.7%	6.3%	0.1%[59 µM]
Cc1cccc(N2C(=O)C(O)=C(C(=O)c3cccs3)C2c2ccccc2)n1 (configuration not stated)	46.5%	3.6%	-5.6%	-16.2%	-49.2%
COc1cccc(C(=O)N(C)c2nnc(-c3ccncc3)s2)c1	29.7%	1.9%	-12.8%	0.7%	79.4µM*
O=S(=O)(Nc1cc2nc3ccccc3nc2n1Cc1ccccc1)c1ccc(Cl)cc1	78.5%	3.98µM*	19.1%	-5.7%	14.5%[59 µM]
CN(C(=O)c1cccnc1)c1nnc(-c2ccccn2)s1	18.7%	·	-13.6%	56.2µM*	?
CC(=O)Nc1nc2c(s1)C(=O)NCCC2	6.9%	6.6%	-6.9%	-23.8%	2.0%
O=C(OCC#CCSc1nnc(-c2c[nH]c3ccccc23)o1)c1ccc(F)cc1	·	·	-24.5%	·	·
O=C(NNC1=NCCCCC1)c1ccccc1	-21.6%	0.1%	3.16µM*	-8.2%	-50.6%
CCCN(CCC)C(=O)c1nn(C)c2c1CSc1ccc(C)cc1-2	-3.4%	·	7.6%	10.4%	-17.7%[59 µM]
C#CCOCCOCCOCCNc1nc(N2CCN(C(=O)[C@H]([C@@H](C)CC)n3cc([C@@H](N)CO)nn3)CC2)nc(N2CCN(C(=O)[C@H](Cc3ccc(O)cc3)n3cc([C@@H](N)C(C)CC)nn3)CC2)n1 (some centres not stated)	39.1%	?	35.5µM*	35.5µM*	?
COc1cccc(C(Nc2ccccn2)c2c(NC(=O)c3ccco3)sc(C)c2C)c1 (configuration not stated)	-25.5%	-3.1%	?	?	-26.3%[59 µM]
SMILES	HP1b binding inh	L3MBTL1 inh	JMJD2A Tudor	BAZ2B block	G9a block
CCN(C(=O)Cn1c(SCc2ccccc2F)nc2cccnc21)c1ccccc1	24.5%	·	-20.8%	-6.0%	-54.8%[59 µM]
Cc1ccc2nc(NC(=O)CNS(=O)(=O)c3ccc(Br)s3)sc2c1	5.8%	3.0%	50.1µM*	-14.6%	?
COc1ccc2c(c1)CCc1sc(NC(=O)c3cccc(Br)c3)nc1-2	-13.7%	·	?	-0.5%	10µM*
Cc1ccc(C(=O)N(c2ccc(C)cc2)S(=O)(=O)c2ccc(Cl)cc2)cc1	36.7%	·	-6.2%	3.5%	9.6%[59 µM]
Cn1cc(Br)c(C(=O)NC(=S)N2CCN(c3ccccn3)CC2)n1	17.2%	-0.4%	-9.8%	?	39.8µM*
COc1ccc(-n2c(C)cc(C(=O)CSc3ccc(NC(C)=O)cc3)c2C)cc1	?	?	?	44.7µM*	?
Cc1ccc(NC(=O)/C(C#N)=C/c2ccc(-c3ccc(Cl)c(C(=O)O)c3)o2)cc1C	-7.5%	·	-20.1%	-26.7%	-50.7%[59 µM]
COc1ccc(CNc2oc(/C=C/c3cccc(OC)c3)nc2C#N)cc1	23.4%	·	-10.4%	-26.4%	-32.2%[59 µM]
COC(=O)[C@@]1(Cc2ccc(F)cc2)[C@H]2c3cc(C(=O)N4CCCC4)n(CCO)c3C[C@H]2CN1C(=O)c1ccccc1	5.7%	-2.3%	-23.4%	?	?
Cn1cc(Br)c(C(=O)Nc2c(F)c(F)c(F)c(F)c2F)n1	20.0%	2.4%	-11.6%	9.2%	20.8%[59 µM]
N#CCCN(C(=O)COC(=O)c1ccc2c(=O)n3c(nc2c1)CCC3)c1ccccc1	-7.9%	·	14.1µM*	-6.0%	30.5%
CCc1nc(N2CCN(C(=O)CCl)CC2)c2c3c(sc2n1)CC(C)CC3 (configuration not stated)	16.9%	-3.1%	-28.8%	-25.1%	79.4µM*
COc1cc(-c2noc(-c3ccc(NCc4ccco4)c([N+](=O)[O-])c3)n2)cc(OC)c1OC	34.8%	·	-15.9%	?	-23.7%[59 µM]
COc1ccc(C2CC(=O)Oc3c(C(CCN4CCN(c5ccccc5)CC4)c4ccc(N(C)C)cc4)c(OC)cc(OC)c32)cc1 (configuration not stated)	?	·	5.01µM*	4.47µM*	?
O=C(O)c1cccc(-n2cccc2/C=C2/NC(=O)N(c3ccc(Cl)cc3)C2=O)c1	1.12µM*	0.794µM*	0.794µM*	1.78µM*	1.41µM*
Cc1ccc(CN(Cc2ccco2)C(=S)NCC(=O)O)cc1	14.3%	4.5%	-12.9%	-5.5%	31.6µM*
Cc1ccc2c(CC(=O)O)coc2c1	14.9%	·	-10.9%	-33.2%	-37.3%[12.7 µM]
Nc1ncnc2c1ncn2[C@@H]1O[C@H](COP(=O)(O)OP(=O)(O)OP(=O)(O)OP(=O)(O)OC[C@@H]2O[C@H](n3cnc4c(N)ncnc43)[C@@H](O)[C@@H]2O)[C@H](O)[C@H]1O	·	·	·	·	7.0%
Cc1cc(C)n2ncc(C(=O)Nc3ccc(Cl)c(Cl)c3)c2n1	?	-2.5%	-24.6%	-10.5%	39.8µM*
CCCCOc1cccc(C2C(C(=O)c3ccc(C)o3)=C(O)C(=O)N2c2nnc(C)s2)c1 (configuration not stated)	3.8%	·	?	-23.5%	·
CCN1CCCC1CNCc1cccc(OC)c1OCc1ccccc1 (configuration not stated)	28.4%	5.2%	-12.1%	-30.1%	-10.2%[59 µM]
C/C(=N\NC(=O)c1ccc(N(C)C)cc1)c1ccc(C)cc1C	20.3%	-16.3%	-26.5%	?	?
